Source: PubChem BioAssay (NCATS)
Records with an inconclusive call do not appear. The source made the active and inactive calls. The call rests on the fitted dose curve.

Key:
[1] = Primary qHTS for inhibitors of SARS-S pseudo-typed particle cell entry (AID 1479145); further: nearly all actives have a fitted effect of over 45% in size
[2] = Primary qHTS for Huh7 cytotoxicity: counterscreen for inhibitors of MERS-S pseudotyped particle cell entry (AID 1479147)
[3] = Primary qHTS for inhibitors of MERS-S pseudo-typed particle cell entry (AID 1479149); further: nearly all actives have a fitted effect of over 60% in size
[4] = Primary qHTS for Vero E6 cytotoxicity: counterscreen for inhibitors of SARS-S pseudo-typed particle cell entry (AID 1479150); further: potency means the concentration at half of the fitted maximal effect

Measured: Potency

CCN(CC)CCNC(C(=O)OCCC(C)C)c1ccccc1 (stereo not drawn)
inactive: [1] | [2] | [3] | [4]

CCCCC/C=C\C/C=C\CCCCCCCC(=O)NC(C)c1ccccc1 (stereo not drawn)
inactive: [1] | [2] | [3] | [4]

CC(C)(C)NCC(O)COc1cccc2c1CCC(=O)N2 (stereo not drawn)
inactive: [1] | [2] | [3] | [4]

CCOc1cc(N)c(Cl)cc1C(=O)NCC1CN(Cc2ccc(F)cc2)CCO1 (stereo not drawn)
inactive: [1] | [2] | [3] | [4]

C/C(=C(/OCCOc1ccc(Cl)cc1)c1ccc(Cl)cc1Cl)n1ccnc1
inactive: [1] | [2] | [3] | [4]

O=C1C(c2[nH]c3ccccc3c2O)=Nc2ccccc21
inactive: [1] | [2] | [3] | [4]

OC1C(O)C(O)C(O)C(O)C1O (stereo not drawn)
inactive: [1] | [2] | [3] | [4]

CCOC(=O)c1c(N)sc2c1CCN(Cc1ccccc1)C2
inactive: [1] | [2] | [3] | [4]

CCOc1ccc2nc(S(N)(=O)=O)sc2c1
inactive: [1] | [2] | [3] | [4]

CC[C@H](NC(C)C)[C@H](O)c1ccc(O)c2[nH]c(=O)ccc12
inactive: [1] | [2] | [3] | [4]

Cc1ccc(/C=N/n2c(-c3ccccc3)csc2=S)cc1
inactive: [1] | [2] | [3] | [4]

COc1ccc(CN(CCN(C)C)c2ccccn2)cc1
inactive: [1] | [2] | [3] | [4]

Cc1c(F)cc2c(=O)c(C(=O)O)cn3c2c1CCC3C (stereo not drawn)
inactive: [1] | [2] | [3] | [4]

Cc1ccc(C(=O)Oc2ccc(C(O)CNC(C)(C)C)cc2OC(=O)c2ccc(C)cc2)cc1 (stereo not drawn)
inactive: [1] | [2] | [3] | [4]

FC(F)(F)C(Cl)Br (stereo not drawn)
inactive: [1] | [2] | [3] | [4]

CC(=O)Oc1c(C)c(C)c2c(c1C)CC[C@@](C)(CCC[C@H](C)CCC[C@H](C)CCCC(C)C)O2
inactive: [1] | [2] | [3] | [4]

CCCCNc1cc(C(=O)O)cc(S(N)(=O)=O)c1Oc1ccccc1
inactive: [1] | [2] | [3] | [4]

c1ccc2[nH]c(-c3cscn3)nc2c1
inactive: [1] | [2] | [3] | [4]

CC(C)NCC(O)COc1ccc(COCCOC(C)C)cc1 (stereo not drawn)
inactive: [1] | [2] | [3] | [4]

C#CCN(C)Cc1ccccc1
inactive: [1] | [2] | [3] | [4]

O=C(OCC(COC(=O)c1cccnc1)(COC(=O)c1cccnc1)COC(=O)c1cccnc1)c1cccnc1
inactive: [1] | [2] | [3] | [4]

CC(C(=O)O)c1ccc(CC2CCCC2=O)cc1 (stereo not drawn)
inactive: [1] | [2] | [3] | [4]

CN(Cc1ccc(C(C)(C)C)cc1)Cc1cccc2ccccc12
inactive: [1] | [2] | [3] | [4]

C[C@H](CCC(=O)O)[C@H]1CC[C@H]2[C@@H]3C(=O)C[C@@H]4CC(=O)CC[C@]4(C)[C@H]3CC(=O)[C@]12C
inactive: [1] | [2] | [3] | [4]

NC1=NCC2c3ccccc3Cc3ccccc3N12 (stereo not drawn)
inactive: [1] | [2] | [3] | [4]

Nc1c2c(nc3ccccc13)CCCC2
inactive: [1] | [2] | [3] | [4]

CC(C)C[C@@H](N)C(=O)O
inactive: [1] | [2] | [3] | [4]

C[C@H](N)[C@H](O)c1cccc(O)c1
inactive: [1] | [2] | [3] | [4]

CCOc1ccc(NC(C)=O)cc1
inactive: [1] | [2] | [3] | [4]

C=Cc1c(C)c2cc3[nH]c(cc4nc(cc5nc(cc1[nH]2)C(C)=C5CCC(=O)O)C(CCC(=O)O)=C4C)c(C)c3C=C
inactive: [1] | [2] | [3] | [4]

CCCn1cnc2c1c(=O)n(CCCCC(C)=O)c(=O)n2C
inactive: [1] | [2] | [3] | [4]

C[C@H]1NCc2cc(-c3ccc4c(=O)c(C(=O)O)cn(C5CC5)c4c3OC(F)F)ccc21
inactive: [1] | [2] | [3] | [4]

C[C@@H]1CCN(C(=O)[C@H](CCCN=C(N)N)NS(=O)(=O)c2cccc3c2NC[C@H](C)C3)[C@@H](C(=O)O)C1
inactive: [1] | [2] | [3] | [4]

CCCN(CCC)C(=O)C(CCC(=O)O)NC(=O)c1ccccc1 (stereo not drawn)
inactive: [1] | [2] | [3] | [4]

C[C@H]1COc2c(C3(N)CC3)c(F)cc3c(=O)c(C(=O)O)cn1c23
inactive: [1] | [2] | [3] | [4]

CCCCCOc1ccc(C2SC(=O)NC2=O)cc1OCC (stereo not drawn)
inactive: [1] | [2] | [3] | [4]

O=c1ccc2ccccc2o1
inactive: [1] | [2] | [3] | [4]

CC(C)(C)C(=O)OCOC(=O)[C@@H]1N2C(=O)[C@@H](NC(=O)[C@H](N)c3ccccc3)[C@H]2SC1(C)C
inactive: [1] | [2] | [3] | [4]

COCc1c(C(C)C)nc(C(C)C)c(/C=C/[C@@H](O)C[C@@H](O)CC(=O)O)c1-c1ccc(F)cc1
active: [4] 0.708 µM
inactive: [1] | [2] | [3]

COCCc1ccc(OCC(O)CNC(C)C)cc1 (stereo not drawn)
inactive: [1] | [2] | [3] | [4]

c1ccc(CN(CC2=NCCN2)c2ccccc2)cc1
inactive: [1] | [2] | [3] | [4]

Cc1nc(C2CCCCC2)c(-c2ccc(S(N)(=O)=O)c(F)c2)o1
inactive: [1] | [2] | [3] | [4]

Oc1ccc(C(O)CNCCCCCCNCC(O)c2ccc(O)c(O)c2)cc1O (stereo not drawn)
inactive: [1] | [2] | [3] | [4]

O=C(O)CCC(=O)Nc1ccc(S(=O)(=O)Nc2nccs2)cc1
inactive: [1] | [2] | [3] | [4]

CC(C)NCCCC1(C(N)=O)c2ccccc2-c2ccccc21
inactive: [1] | [2] | [3] | [4]

NCCc1ccc(O)c(O)c1
inactive: [1] | [2] | [3] | [4]

CCc1cccc2c3c([nH]c12)C(CC)(CC(=O)O)OCC3 (stereo not drawn)
inactive: [1] | [2] | [3] | [4]
